The list is not random: actives were taken first. Their share in the collection is about 3.2%.
Vaccinia mCherry: qHTS for Stage-Specific Inhibitors of Vaccinia Orthopoxvirus: mCherry Reporter Primary qHTS. Vaccinia virus mCherry reporter infection, fluorescence. Potency, µM (doses to about 36.5 µM), most hits filed as inhibitors. actives 0.63% (n = 310,000). AID 720579, 2013; calls by dose curve; tested in A549 cells; also: nearly all actives have a fitted effect of over 35% in size
VACV Venus inh: qHTS for Stage-Specific Inhibitors of Vaccinia Orthopoxvirus: Venus Reporter Primary qHTS | Vaccinia virus Venus reporter expression, fluorescence | Potency, µM (titrated, usually from 36.5 µM), hits mostly inhibitors | actives 0.46% (n = 330,000) | AID 720580, 2013; calls by dose curve; tested in A549 cells; also: nearly all actives have a fitted effect of over 30% in size
LASV entry inh: qHTS for Inhibitors of binding or entry into cells for Lassa Virus; Lassa virus pseudotype entry inhibition, cell reporter; actives 1.2% (n = 300,000); AID 540256, 2011; Potency, µM (highest dose often 37.9 µM), usual class: inhibitors; calls by dose curve; tested in HEK293 cells; also: nearly all actives have a fitted effect of over 50% in size
FMDV inh: High Throughput Screening for Foot and Mouth Disease Virus Antivirals; actives 1.2% (n = 410,000); AID 1159524, 2015; FMDV antiviral cell-based qHTS; Potency, µM (doses to about 57.9 µM), actives largely listed as inhibitors; calls by dose curve; tested in HEK293T cells; also: read-out not given here; nearly all actives have a fitted effect of over 45% in size
Marburg entry inh: qHTS for inhibitors of binding or entry into cells for Marburg Virus. Marburg virus pseudotyped entry inhibition, cell reporter. Potency, µM (series often up to 37.8 µM), usual class: inhibitors. actives 1.8% (n = 300,000); calls by dose curve; tested in HEK293 cells
A number is an active result; . = inactive; ? = inconclusive; / = not tested or not shown; ! = a repeat was not active; [ ] = remark or other dose.

SMILES | Vaccinia mCherry | VACV Venus inh | LASV entry inh | FMDV inh | Marburg entry inh
COC(=O)[C@@]1(Cc2ccc(F)cc2)[C@H]2c3cc(C(=O)N(C)C)n(CCF)c3C[C@H]2CN1C(=O)c1ccccc1 | . | . | / | . | /
CCc1ccc(-c2nc(-c3ccncc3)no2)cc1 | / | ? | ? | . | 13µM
C#CC(=O)N(c1ccc(OC)cc1OC)C(C(=O)NC1CCCC1)c1cccs1 (stereo not given) | 10µM | 10µM | ? | ? | ?
Cn1c(/C=C/c2ccc([N+](=O)[O-])o2)nc2ccccc2c1=O | 4.47µM | ? | 2.82µM | 25.1µM | ?
Cc1csc(NC(=O)/C=C/c2ccc3c(c2)OCO3)n1 | . | . | ? | . | 4.47µM
Cc1ccc2cc(CN(CC3CCCO3)C(=S)NCc3ccco3)c(=O)[nH]c2c1C (stereo not given) | . | . | 5.8µM | . | 0.63µM
O=C(CN1CCSc2ccccc21)N1CCCCC1 | . | . | . | . | /
CN1CCN(c2ccc(S(=O)(=O)N3CCCCC3)cc2NC(=O)/C=C/c2ccc(Cl)c([N+](=O)[O-])c2)CC1 | . | . | 13µM | ? | ?
O=C(CNC(=O)C1CCCCC1)OCC(=O)c1ccc([N+](=O)[O-])cc1 | . | . | / | / | /
CNc1ncncc1-c1ccc(C(=O)N(C)C)cc1 | . | . | / | . | /
c1ccc2c(CCNc3ncnc4nc[nH]c34)cccc2c1 | / | / | . | 31.6µM | ?
COc1ccc(N(C(=O)Cn2nnc(-c3ccc(F)cc3)n2)C(C)C(=O)NC2CCCC2)cc1 (stereo not given) | . | . | . | . | ?
COc1ccc2nc(SCC(=O)NC3CCCCC3)[nH]c2c1 | . | . | ? | . | ?
COc1ccc(CCNC(=O)C(=O)NCC2CCCN2S(=O)(=O)c2ccccc2)cc1OC (stereo not given) | . | . | ? | 22µM | ?
Cc1sc2ncnc(Sc3ccccc3C(=O)O)c2c1C | . | . | . | . | .
Cc1ccc(C(=O)O/N=C(\N)c2ccccn2)cc1 | . | . | ? | 3.16µM | ?
CCOC(=O)c1cnc(-n2nc(C)cc2C)nc1NC1CCCC1 | .[7.34 µM] | .[7.34 µM] | ? | ? | 11.2µM
CN1CCN(c2ccc(NC(=O)c3ccco3)cc2Cl)CC1 | / | / | / | . | /
O=S(=O)(c1ccc(Cl)c(NC(=S)N/N=C/c2ccc(O)cc2)c1)N1CCOCC1 | ? | ? | 12µM | ? | ?
O=CNc1ccc(/C=C/c2ccnc3ccccc23)cc1 | . | . | / | / | /
Cc1nnc(SCC(=O)N/N=C/c2cn(-c3ccccc3)nc2-c2ccccc2)n1-c1ccccc1 | ? | ? | ? | 28µM | ?
OCc1cc(C(O)CNCCCCCCOCCCCc2ccccc2)ccc1O (stereo not given) | ? | . | ? | . | 11.2µM!
O=C(C[n+]1cccc2cccc(O)c21)c1ccc(Cl)cc1 | . | . | / | / | /
O=C(NCc1ccccc1)c1ccc(S(=O)(=O)N2CCCc3ccccc32)cc1 | / | / | ? | . | ?
Cc1ccc(OCC(=O)Nc2cccc(OCc3cc(=O)n4cccc(C)c4n3)c2)cc1C | . | . | . | . | /
SMILES | Vaccinia mCherry | VACV Venus inh | LASV entry inh | FMDV inh | Marburg entry inh
C/C(=N\NC(=S)NCCc1ccccc1)c1ccc(C)cc1 | . | . | ? | . | 16.4µM
FC(F)(F)C1CCC(c2nnc(C3CCCCN3)c(C3=NCCCC3)n2)NC1 (stereo not given) | / | / | / | / | .
O=C(c1cc(-c2ccncc2)nc2ccccc12)N1CCN(c2ccccc2O)CC1 | / | / | / | . | /
CC(C)(C)c1nnc(N/N=C/c2ccccc2O)n(N)c1=O | 2.82µM | ? | ? | . | ?
COC(=O)c1cc(CNC(=O)c2ccccc2OC)cc(NC(=O)c2ccccc2F)c1 | . | . | / | . | /
CC1CCc2nc(NC(=O)c3ccco3)sc2C1 (stereo not given) | . | ? | 0.28µM | . | 1.3µM
O=C1NC(=S)S/C1=C/c1ccc(N2CCOCC2)o1 | . | . | . | ? | ?
COc1cc(C2C(C#N)=C(N)Oc3c2ccc2ccccc32)ccc1OCC(=O)Nc1cccc(C)c1 (stereo not given) | . | ? | 10µM | ? | ?

Screening results as filed in PubChem BioAssay.
